According to PubChem BioAssay AID1159580 (chemical genetic matrix, 2015):
Screen size: about 5,500 compounds; about 2,000 (36%) were called active. Inconclusive results (about 18%) are left out. Cut-off read from the data, not from the text of the source: active = normalized growth mostly below about 0.91 (no sharp cut-off); inconclusive = no clear call, values can overlap the other calls; inactive = mostly above about 0.92. This is one part of the list.

Test: chemical genetic growth profiling, strain panel (AID 1159580);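 note: tested at 20 µM; growth read once vehicle control cultures reached saturation at 30 °C; 1 = growth at the plate median or of vehicle wells; lower values mean less growth of the strain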
Conditions: growth OD

Measured: normalized growth

CO[C@H]1C[C@H](O[C@H]2[C@H](C)[C@@H](OC3O[C@H](C)C[C@H](N(C)C)[C@H]3OC(C)=O)[C@@H](C)C[C@]3(CO3)C(=O)[C@H](C)[C@@H](OC(C)=O)[C@@H](C)[C@@H](C)OC(=O)[C@@H]2C)O[C@@H](C)[C@@H]1OC(C)=O (some centres undefined)
inactive: S. cerevisiae deletion strains, locus YKL009W, strain mrt4, hits give low values 0.977 | S. cerevisiae deletion strains, locus YKL068W, hits give low values 0.995 | S. cerevisiae deletion strains, locus YKL085W, strain MDH1 (second series), hits give low values 0.989 | S. cerevisiae deletion strains, locus YKL085W, strain MDH1, hits give low values 0.989 | S. cerevisiae deletion strains, locus YKL160W, strain elf1, hits give low values 0.984 | S. cerevisiae deletion strains, locus YKL190W, strain CNB1, hits give low values 1 | S. cerevisiae deletion strains, locus YKR001C, strain vps1, hits give low values 0.982 | S. cerevisiae deletion strains, locus YKR026C, strain gcn3, hits give low values 0.982 | S. cerevisiae deletion strains, locus YKR091W, strain srl3, hits give low values 0.997 | S. cerevisiae deletion strains, locus YLL001W, strain dnm1, hits give low values 1.01 | S. cerevisiae deletion strains, locus YLL026W, hits give low values 1 | S. cerevisiae deletion strains, locus YLL041C, strain sdh2, hits give low values 1 | S. cerevisiae deletion strains, locus YLR027C, strain aat2, hits give low values 0.984 | S. cerevisiae deletion strains, locus YLR039C, strain RIC1, hits give low values 1.02 | S. cerevisiae deletion strains, locus YLR058C, strain SHM2, hits give low values 1.01 | S. cerevisiae deletion strains, locus YLR102C, strain apc9, hits give low values 0.989 | S. cerevisiae deletion strains, locus YLR113W, strain HOG1, hits give low values 0.978 | S. cerevisiae deletion strains, locus YLR221C, strain rsa3, hits give low values 0.99 | S. cerevisiae deletion strains, locus YLR258W, strain gsy2, hits give low values 0.997 | S. cerevisiae deletion strains, locus YLR262C, strain YPT6 (second series), hits give low values 0.983 | S. cerevisiae deletion strains, locus YLR262C, strain YPT6, hits give low values 1.02 | S. cerevisiae deletion strains, locus YLR268W, strain sec22, hits give low values 0.987 | S. cerevisiae deletion strains, locus YLR320W, strain mms22, hits give low values 0.993 | S. cerevisiae deletion strains, locus YLR330W, strain CHS5, hits give low values 1 | S. cerevisiae deletion strains, locus YLR342W, strain FKS1 (second series), hits give low values 0.983 | S. cerevisiae deletion strains, locus YLR342W, strain FKS1, hits give low values 0.982 | S. cerevisiae deletion strains, locus YLR357W, strain rsc2, hits give low values 0.997 | S. cerevisiae deletion strains, locus YLR370C, strain arc18, hits give low values 0.993 | S. cerevisiae deletion strains, locus YLR371W, strain rom2, hits give low values 0.983 | S. cerevisiae deletion strains, locus YLR384C, strain iki3, hits give low values 0.995 | S. cerevisiae deletion strains, locus YLR418C, strain cdc73, hits give low values 0.961 | S. cerevisiae deletion strains, locus YML016C, strain PPZ1, hits give low values 1.01 | S. cerevisiae deletion strains, locus YML032C, strain rad52, hits give low values 0.991 | S. cerevisiae deletion strains, locus YML120C, strain ndi1, hits give low values 0.989 | S. cerevisiae deletion strains, locus YML124C, strain tub3, hits give low values 0.985 | S. cerevisiae deletion strains, locus YMR058W, strain fet3, hits give low values 1 | S. cerevisiae deletion strains, locus YMR078C, strain ctf18, hits give low values 1 | S. cerevisiae deletion strains, locus YMR125W, strain sto1, hits give low values 0.975 | S. cerevisiae deletion strains, locus YMR129W, hits give low values 0.998 | S. cerevisiae deletion strains, locus YMR205C, strain PFK2, hits give low values 1.01 | S. cerevisiae deletion strains, locus YMR223W, strain ubp8, hits give low values 0.992 | S. cerevisiae deletion strains, locus YMR231W, strain pep5, hits give low values 0.997 | S. cerevisiae deletion strains, locus YMR263W, strain SAP30, hits give low values 1 | S. cerevisiae deletion strains, locus YMR307W, strain GAS1, hits give low values 0.962 | S. cerevisiae deletion strains, locus YNL067W, strain RPL9B, hits give low values 1.01 | S. cerevisiae deletion strains, locus YNL071W, strain lat1, hits give low values 0.975 | S. cerevisiae deletion strains, locus YNL183C, strain NPR1, hits give low values 0.932 | S. cerevisiae deletion strains, locus YNL209W, strain ssb2, hits give low values 0.99 | S. cerevisiae deletion strains, locus YNL233W, strain BNI4, hits give low values 1.02 | S. cerevisiae deletion strains, locus YNL248C, strain rpa49, hits give low values 1.01 | S. cerevisiae deletion strains, locus YNL250W, strain rad50, hits give low values 1.01 | S. cerevisiae deletion strains, locus YNL271C, strain bni1, hits give low values 0.985 | S. cerevisiae deletion strains, locus YNL298W, strain CLA4, hits give low values 0.969 | S. cerevisiae deletion strains, locus YNL307C, strain MCK1, hits give low values 0.987 | S. cerevisiae deletion strains, locus YNL322C, strain KRE1 (second series), hits give low values 0.992 | S. cerevisiae deletion strains, locus YNL322C, strain KRE1, hits give low values 1 | S. cerevisiae deletion strains, locus YNR049C, strain mso1, hits give low values 1 | S. cerevisiae deletion strains, locus YNR052C, strain pop2, hits give low values 0.998 | S. cerevisiae deletion strains, locus YOL006C, strain TOP1, hits give low values 1 | S. cerevisiae deletion strains, locus YOL012C, strain htz1 0.913 | S. cerevisiae deletion strains, locus YOL147C, strain pex11, hits give low values 0.992 | S. cerevisiae deletion strains, locus YOR001W, strain rrp6, hits give low values 1 | S. cerevisiae deletion strains, locus YOR061W, strain CKA2, hits give low values 1.01 | S. cerevisiae deletion strains, locus YOR069W, strain VPS5, hits give low values 1.01 | S. cerevisiae deletion strains, locus YOR070C, strain gyp1, hits give low values 1.01 | S. cerevisiae deletion strains, locus YOR080W, strain dia2, hits give low values 1 | S. cerevisiae deletion strains, locus YOR083W, strain WHI5, hits give low values 0.988 | S. cerevisiae deletion strains, locus YOR106W, strain vam3, hits give low values 1 | S. cerevisiae deletion strains, locus YOR136W, strain idh2, hits give low values 0.988 | S. cerevisiae deletion strains, locus YOR144C, strain elg1, hits give low values 0.985 | S. cerevisiae deletion strains, locus YOR184W, strain ser1, hits give low values 0.982 | S. cerevisiae deletion strains, locus YOR231W, strain MKK1, hits give low values 0.955 | S. cerevisiae deletion strains, locus YOR265W, strain rbl2, hits give low values 0.997 | S. cerevisiae deletion strains, locus YOR270C, strain vph1, hits give low values 1.02 | S. cerevisiae deletion strains, locus YOR290C, strain snf2, hits give low values 0.996 | S. cerevisiae deletion strains, locus YOR316C, strain cot1, hits give low values 0.993 | S. cerevisiae deletion strains, locus YPL051W, strain arl3, hits give low values 0.992 | S. cerevisiae deletion strains, locus YPL055C, strain LGE1, hits give low values 1.02 | S. cerevisiae deletion strains, locus YPL078C, strain atp4, hits give low values 1.01 | S. cerevisiae deletion strains, locus YPL106C, strain sse1, hits give low values 0.996 | S. cerevisiae deletion strains, locus YPL240C, strain hsp82, hits give low values 1 | S. cerevisiae deletion strains, locus YPL241C, strain CIN2, hits give low values 1 | S. cerevisiae deletion strains, locus YPL256C, strain CLN2, hits give low values 0.959 | S. cerevisiae deletion strains, locus YPR119W, strain clb2, hits give low values 0.986 | S. cerevisiae deletion strains, locus YPR141C, strain kar3, hits give low values 0.984 | S. cerevisiae deletion strains, locus YPR163C, strain tif3, hits give low values 0.99 | S. cerevisiae deletion strains, locus YPR167C, strain met16, hits give low values 0.979 | S. cerevisiae deletion strains, strain wtn01, hits give low values 0.975 | S. cerevisiae strains, strain wild type, hits give low values 1
